Screen size: about 340,000 compounds; about 6,900 (2%) were called active. The full list was thinned out, with actives kept by preference. Values without a mark were called inactive. No stated cut-off is given here; in the data, active means inhibition above about 30%; inactive means below that, where a call was filed.
target: D(2) dopamine receptor (Homo sapiens) (UniProt P14416); assay: HTS Assay for Allosteric Antagonists of the Human D2 Dopamine Receptor: Primary Screen for Antagonists; details: HEK293 TREx D2 cells, calcium flux, dopamine EC80; at 10 µM; active compounds read high; further: 0% is about no effect
Sequence (P14416 whole entry, looked up): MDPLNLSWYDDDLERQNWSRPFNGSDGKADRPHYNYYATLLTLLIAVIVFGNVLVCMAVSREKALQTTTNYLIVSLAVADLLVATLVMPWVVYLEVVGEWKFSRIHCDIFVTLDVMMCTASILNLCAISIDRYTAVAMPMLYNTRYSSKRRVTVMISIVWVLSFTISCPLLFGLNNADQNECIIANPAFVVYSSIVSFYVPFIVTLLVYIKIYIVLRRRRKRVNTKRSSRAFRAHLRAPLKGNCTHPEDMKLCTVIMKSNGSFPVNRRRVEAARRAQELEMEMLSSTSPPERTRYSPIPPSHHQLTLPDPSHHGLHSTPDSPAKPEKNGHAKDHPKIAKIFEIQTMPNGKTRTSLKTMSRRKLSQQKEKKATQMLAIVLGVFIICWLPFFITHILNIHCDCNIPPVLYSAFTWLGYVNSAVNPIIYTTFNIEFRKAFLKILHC
Outline: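 Tetracycline-induced HEK293 TREx cells expressing D2 receptor forced-coupled to calcium signalling, loaded with no-wash calcium dye. Compounds added and calcium flux read 180 s, then dopamine added at EC80 and read a further 180 s.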

| Compound | inhibition |
| --- | --- |
| COc1ccc(-c2cc(C(=O)NCCCN3CCCC3=O)c3ccccc3n2)cc1OC | 13.7% |
| Cc1[nH]c2ccccc2c1C(=O)CN1CC(C)CC(C)C1 (stereo not drawn) | 14.4% |
| CCOc1cccc2cc(C(=O)OCC(=O)Nc3c(C)cccc3CC)c(=O)oc12 | 17.6% |
| COc1ccccc1C(=O)Nc1ccc(C)c(S(=O)(=O)N2CCCCC2)c1 | 9.57% |
| Nn1c(SCC(=O)NC(=O)NC2CCCC2)nnc1-c1ccccc1F | 88.5% (active) |
| S=C(NN=C1CCN(Cc2ccccc2)CC1)NC1CCCCC1 | 5.59% |
| Cc1cc(C(=O)NC2CCN(Cc3ccccc3)CC2)n[nH]1 | 74.1% (active) |
| CN1CCN(S(=O)(=O)c2ccc(N3CCN(c4ccccc4O)CC3)c([N+](=O)[O-])c2)CC1 | 6.91% |
| CCOC(=O)c1sc2nc(CSc3ccccc3)[nH]c(=O)c2c1C | 20.4% |
| CCOc1ccccc1N1CCN(C(=O)COc2ccc3c(C)cc(=O)oc3c2)CC1 | 20.8% |
| O=C(O)C1C2C=CC(C2)C1C(=O)NCc1ccccc1 (stereo not drawn) | 3.26% |
| CCCCN(CC(=O)Nc1cccc(S(=O)(=O)N2CCCC2)c1)Cc1nc2ccccc2c(=O)[nH]1 | -6.94% |
| O=C(COc1ccccc1Cl)N1N=C(c2cccs2)CC1c1ccco1 (stereo not drawn) | 5.49% |
| CCN(CC(=O)Nc1ccc(NC(C)=O)cc1)C(=O)CSC(=S)N1CCCC1 | 12.7% |
| CCCc1[nH]nc2c1C(c1ccc(OC)c(Cn3nc(C)c(Br)c3C)c1)C(C#N)=C(N)O2 (stereo not drawn) | -23.9% |
| O=C(NCC(c1ccco1)N1CCc2ccccc21)c1cccc(F)c1 (stereo not drawn) | 5.81% |
| O=C(Nc1ncccc1O)c1ccc(S(=O)(=O)N2CCCC2)cc1 | -6.12% |
| Cc1ccc(OCCC(=O)Nc2ccc(S(=O)(=O)Nc3nccs3)cc2)cc1 | 23.7% |
| COC(=O)C1=CO[C@@H](O[C@@H]2O[C@H](CO)[C@@H](O)[C@H](O)[C@H]2O)C2C1C[C@H](O)[C@@H]2C (stereo partly drawn) | -6.47% |
| CCOc1ccc(NC(=O)Nc2cc(C)on2)cc1 | -12.8% |

| Compound | inhibition |
| --- | --- |
| CCN(CC(=O)Nc1cccc(S(=O)(=O)N2CCCCC2)c1)Cc1ccccc1 | 0.844% |
| O=C(CCN1CCN(C/C=C/c2ccccc2)CC1)Nc1ccccc1Cl | 31.9% (active) |
| COc1ccccc1N1CCN(C(=O)C2Cc3ccccc3CN2C(=O)c2ccco2)CC1 (stereo not drawn) | -23.2% |
| CC1(NC(=O)CCS(=O)(=O)c2ccc(Cl)cc2)CCS(=O)(=O)C1 (stereo not drawn) | 9.74% |
| CC(=O)NCC(O)c1ccc([N+](=O)[O-])cc1 (stereo not drawn) | 12.7% |
| Cn1c(=O)[nH]c(=O)c2c1nc(CN1CCN(c3ccccc3F)CC1)n2CCc1ccccc1 | 46.1% (active) |
| COc1ccc(CNC(=O)C(=O)N2CCC3(CC2)OCCN3S(=O)(=O)c2ccc(C)cc2)cc1 | -3.99% |
| O=C(COC(=O)c1ccc(O)cc1O)NNC(=O)c1cccs1 | 13.6% |
| COc1cc(OC)cc(C(=O)NC(=S)N2CCN(c3ccc(C(F)(F)F)cc3[N+](=O)[O-])CC2)c1 | 30% (active) |
| CC[C@H](C)C(=O)N[C@H]1CCCN1C(=O)/C=C/c1ccccc1 | 3.07% |
| COc1ccccc1CNC(=O)CCCN1C(=O)NC2(CCCC2)C1=O | 0.109% |
| Cc1ccc(S(=O)(=O)Nc2nc3ccccc3s2)cc1[N+](=O)[O-] | -1.44% |
| OCC[C@H]1C[C@H](O)[C@@H](O)[C@]2(CCc3ccccc3O2)O1 | 4.64% |
| O=C(CCCN1CCc2[nH]c3ccc(F)cc3c2C1)c1ccc(F)cc1 | 92.7% (active) |
| O=C(NCCC1CCCCN1S(=O)(=O)c1cccs1)C(=O)Nc1ccc(F)cc1F (stereo not drawn) | 7.7% |
| COc1cccc(CNC(=O)CCC2CCCN(C(=O)c3ccc(F)c(Cl)c3)C2)c1 (stereo not drawn) | 7.84% |
| c1cnc(N2CCN(c3ccc4ccccc4n3)CC2)nc1 | -7.91% |
| CCCC(NCC(=O)Nc1ccccc1C(=O)NC1CC1)c1ccccc1 (stereo not drawn) | -15.9% |
| Cc1ccc(S(=O)(=O)Oc2ccc(/C=N/NC(=O)c3ccncc3)cc2)cc1 | -6.29% |
| CCOc1ccc(NC(=O)Nc2ccc(N(C)C(C)=O)cc2)cc1 | 31.6% (active) |

| Compound | inhibition |
| --- | --- |
| O=C(COC(=O)c1ccc2ncsc2c1)Nc1ccc(Cl)cc1 | 18.7% |
| O=S(=O)(c1ccc(Br)cc1)c1nc(-c2ccccc2)oc1NCc1cccnc1 | 9.02% |
| O=C(C1CCN(Cc2ccc(Cl)cc2)CC1)N1CCN(Cc2ccc3c(c2)OCO3)CC1 | -7.43% |
| Cc1ccc(CN2CCN(c3ncccn3)CC2)c(C)c1 | 80% (active) |
| COc1ccccc1NC(=O)CN(c1ccccc1OC)S(=O)(=O)c1ccccc1 | -0.319% |
| Cc1ccccc1-c1cc(C(=O)NCC2CC2)n(CC2CC(c3cccnc3)=NO2)n1 (stereo not drawn) | 2.25% |
| CN(C(=O)CSc1nnc(C2CC2)n1C)C1CCCc2ccccc21 (stereo not drawn) | -0.606% |
| COc1ccc(NC(=O)CSc2nc(C)cs2)cc1 | 7.3% |
| N/C(=N\OC(=O)c1ccc2c(c1)OCO2)c1ccc(Br)cc1 | 46.1% (active) |
| O=C(CCCNS(=O)(=O)c1cccc2nsnc12)NCCN1CCN(c2ccccc2F)CC1 | 78.8% (active) |
| COc1ccc(NC(=O)CN(C)C(=O)c2cccc(S(=O)(=O)N3CCN(c4ccccc4)CC3)c2)cc1 | -9.07% |
| O=C(C(NS(=O)(=O)c1cccc2nsnc12)c1ccccc1)N1CCN(c2ccccc2)CC1 (stereo not drawn) | 1.2% |
| Cc1csc(SCC(=O)N(c2ccccc2)C(C)C)n1 | -0.577% |
| Cc1oc(-c2ccccc2F)nc1CS(=O)(=O)CC(=O)NCCCN(C)C1CCCCC1 | 45.2% (active) |
| Cc1noc(C)c1C(=O)NCC1COc2ccccc2O1 (stereo not drawn) | 42% (active) |
| COc1cccc(-n2c(SCC(=O)c3c[nH]c4ccccc34)nc3ccccc3c2=O)c1 | -2.99% |
| Cc1ccc(NC(=O)OCCNC(=O)c2ccncc2)cc1 | -36.9% |
| CCCNC(=O)NC(=O)COC(=O)CC(NC(N)=O)c1ccc(Cl)cc1 (stereo not drawn) | -5.2% |

Reference: PubChem BioAssay AID485344 (National Center for Advancing Translational Sciences (NCATS), 2010)
